Compound activity (PubChem)
The list is not random: actives were taken first. Their share in the collection is about 3.2%.
CBFb-RUNX1 inh: inhibitors of human CBF-beta and RUNX1 interaction. AlphaScreen CBFb-His/RUNX1-biotin binding, biochemical. 230,000 tested, under 10 active. Q01196+Q13951. Potency, µM (highest dose often 59.8 µM), for the others: top-dose activity, negative = inhibition, actives largely listed as inhibitors; also: % of control where 0% means no effect
Target sequence (Q01196 whole entry, looked up): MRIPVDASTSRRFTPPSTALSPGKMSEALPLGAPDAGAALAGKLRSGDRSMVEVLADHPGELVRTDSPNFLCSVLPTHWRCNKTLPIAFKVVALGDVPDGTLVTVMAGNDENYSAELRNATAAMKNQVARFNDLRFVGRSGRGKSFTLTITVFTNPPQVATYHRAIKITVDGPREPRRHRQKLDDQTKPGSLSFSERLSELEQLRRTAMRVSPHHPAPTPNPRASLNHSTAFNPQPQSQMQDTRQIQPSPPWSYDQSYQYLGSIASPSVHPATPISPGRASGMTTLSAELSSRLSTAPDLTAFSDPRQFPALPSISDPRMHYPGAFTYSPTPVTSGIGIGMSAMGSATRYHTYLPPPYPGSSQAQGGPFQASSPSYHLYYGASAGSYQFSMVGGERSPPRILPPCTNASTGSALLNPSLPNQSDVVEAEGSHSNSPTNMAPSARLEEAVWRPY
Target sequence (Q13951 whole entry, looked up): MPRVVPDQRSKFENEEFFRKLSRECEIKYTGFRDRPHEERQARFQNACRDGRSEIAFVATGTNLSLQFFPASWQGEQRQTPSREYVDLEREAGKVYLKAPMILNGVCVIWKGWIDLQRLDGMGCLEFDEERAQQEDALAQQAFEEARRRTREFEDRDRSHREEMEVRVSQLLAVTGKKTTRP
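His-tagged CBF-beta and biotinylated RUNX1 (30 nM each) were premixed 20 min at room temperature, exposed to compound for 15 min, then given nickel-chelate and streptavidin AlphaScreen beads (50 ng each). After 90 min, AlphaScreen signal was read.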
JMJD2E inh: blocks human JMJD2E demethylase activity. B2RXH2. JMJD2E catalytic domain, FDH-coupled NADH fluorescence (FDH is formaldehyde dehydrogenase). Potency, µM (top dose mostly 57.1 µM), for the others: top-dose activity change, negative = inhibition, hits mostly inhibitors. 230,000 compounds, 1.6% hits. AID 2147; active = well fitted inhibition curve with a large enough effect, not every such curve was filed as active; inconclusive = small, poorly fitted or top-dose-only effect, or another doubt; inactive = no such curve, though single readings can be large or run the other way;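 also: potency is read from the fitted curve at half-maximal effect; 0% = wells with enzyme and -100% = buffer wells without enzyme; nearly all actives have a fitted effect of over 50% in size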
Tau ThT inhib: inhibitors of human tau fibril formation, thioflavin T binding; recombinant tau K18 P301L, heparin-induced fibrillization, ThT fluorescence; AID 1460; 270,000 compounds, 2.1% hits; Potency, µM (doses to about 57.4 µM), for inactives: at the top dose activity, negative = inhibition, actives largely listed as inhibitors; P10636; also: potency is read from the fitted curve at half-maximal effect; % is scaled to controls: 0 for no effect and ±100 for the full control effect; nearly all actives have a fitted effect of over 55% in size
Target sequence (P10636 561-689 P618L limits assumed): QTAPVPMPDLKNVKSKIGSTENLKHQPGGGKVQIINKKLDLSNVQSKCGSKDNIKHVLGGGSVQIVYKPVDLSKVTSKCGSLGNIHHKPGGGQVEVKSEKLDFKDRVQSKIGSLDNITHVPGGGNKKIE
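Tau K18 P301L fragment (15 uM unlabeled plus 0.24 uM Alexa 594-labeled) in 100 mM sodium acetate pH 7 with compound, fibrillization induced by 20 uM heparin for 6 hr at 37 C. Thioflavin T (30 uM) added, fluorescence read after 1 hr (ex 450, em 510 nm).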
Lamin A splicing: changes lamin A minigene splicing in HeLa cells; HeLa LMNA splicing GFP/RFP minigene ratio, 48 h; Potency, µM (series often up to 46.1 µM), inactives show at the top dose ratio change, negative = inhibition, actives largely listed as inhibitors; 200,000 compounds, 0.01% hits; AID 1487; active = well fitted inhibition curve with a large enough effect in the signal ratio, with a control signal flat, not every such curve was filed as active; inconclusive = small, poorly fitted or top-dose-only effect, or effect the other way, or a change in a side signal; the % refers to the signal ratio; also: potency is read from the fitted curve at half-maximal effect; % is scaled to controls: 0 for no effect and ±100 for the full control effect
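S3 HeLa stable clones carrying a lamin A-EGFP splicing minigene plus DsRed2 were seeded at 600 cells/well in Opti-MEM with 2% FBS, pin-dosed and incubated 48 h at 37°C. Acumen cytometry (488 nm) gave the GFP/RFP total-intensity ratio.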
Tau fluor cs: counter-screen for tau fibril formation inhibitors; 280,000 compounds, 0.93% hits; tau K18 P301L Alexa594 fluorescence, heparin fibrillization; Potency, µM (series often up to 57.7 µM), inactives show at the top dose activity change, negative = decrease; AID 1463; also: potency is read from the fitted curve at half-maximal effect; % is scaled to controls: 0 for no effect and ±100 for the full control effect; nearly all actives have a fitted effect of over 55% in size
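Human tau K18 P301L (15 uM unlabeled, 0.24 uM Alexa 594-labeled) in 100 mM sodium acetate pH 7 with 20 uM heparin, 6 hr at 37 C. ThT 30 uM added, 1 hr ambient; Alexa 594 FP and total fluorescence read at 555/632 nm.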
Tau FP inhib: tau fibrillization inhibition (FP); P10636; K18 P301L tau heparin fibrillization, Alexa594 FP, 6 h; Potency, µM (top dose mostly 57.7 µM), inactives show at the top dose activity, negative = inhibition, hits mostly inhibitors; 280,000 compounds, 0.39% hits; AID 1468; also: potency is read from the fitted curve at half-maximal effect; % is scaled to controls: 0 for no effect and ±100 for the full control effect; nearly all actives have a fitted effect of over 55% in size
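Human K18 P301L fragment (15 uM unlabeled plus 0.24 uM Alexa 594-labeled) in 100 mM sodium acetate pH 7 with compound, aggregation induced by 20 uM heparin for 6 hr at 37 C. ThT (30 uM) added for 1 hr, then Alexa 594 FP read.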
Starred values were filed as active, the others as inactive; [ ] = dose if it differs, or a comment. Unless noted, calls follow the shape of the dose curve; as a rule, active = well fitted curve in the direction sought with a large enough effect; inconclusive = small, poorly fitted or top-dose-only effect, or another doubt; inactive = no such curve, though single readings can be large; an effect the other way counts as inactive or inconclusive.

For COC(=O)c1c(NC(=O)/C(C#N)=C/c2ccc(OC)cc2)sc2c1CCC2 the results were Tau ThT inhib -14.7%, Tau fluor cs -2.4% and Tau FP inhib -0.9%.
`CCSc1nn(CC(=O)Nc2cccc(CC)c2)c(N)c1S(=O)(=O)c1ccccc1` gave Tau ThT inhib -6.8%, Tau fluor cs 17.8µM*[quencher] and Tau FP inhib inconclusive.
`CSc1nsc(/C=C/Nc2ccc(F)cc2)c1C#N` gave CBFb-RUNX1 inh -5.9%, JMJD2E inh inconclusive, Tau ThT inhib inconclusive, Lamin A splicing 20.5%[46 µM], Tau fluor cs -24.7% and Tau FP inhib -1.4%.
For Cc1ccccc1Nc1nc(-c2sc(NC(=O)c3ccc([N+](=O)[O-])cc3)nc2C)cs1 the results were CBFb-RUNX1 inh -22.9%, JMJD2E inh 4.1%, Tau ThT inhib 3.98µM*, Lamin A splicing 11.5%, Tau fluor cs 10µM*[quencher] and Tau FP inhib 2.2%.
For Cc1ccc(NC2=Nc3ccccc3N3C2=Nc2c(c(C)nn2-c2ccccc2)C3c2ccc(O)c(O)c2)cc1 (centres undefined) the results were CBFb-RUNX1 inh 13.8%, JMJD2E inh 28.2µM*, Tau ThT inhib -11.9%, Lamin A splicing inconclusive, Tau fluor cs inconclusive and Tau FP inhib -3.5%.
CCc1cc(SC#N)ccc1N was read as CBFb-RUNX1 inh -8.1%, JMJD2E inh 3.7%, Tau ThT inhib 12.6µM*, Tau fluor cs -17.9% and Tau FP inhib inconclusive.
For CC(=O)Nc1ccc(NC(=O)CC2Sc3ccccc3NC2=O)cc1 (centres undefined) the results were Tau ThT inhib -3.7%, Tau fluor cs 0.2% and Tau FP inhib -1.5%.
`C=CCn1c(/N=C/c2ccc(N(C)C)cc2)nc2ccccc21` gave CBFb-RUNX1 inh -0.6%, JMJD2E inh -1.6%, Tau ThT inhib 1.1%, Lamin A splicing 9.6%, Tau fluor cs -2.8% and Tau FP inhib 2.3%.
`O=C(O)c1cc(Br)ccc1NN=C1CCCCC1` gave CBFb-RUNX1 inh -6.9%, JMJD2E inh inconclusive, Tau ThT inhib 20µM*, Lamin A splicing inconclusive, Tau fluor cs -21.9% and Tau FP inhib -14.1%.
`O=C(NN=C1CCN(Cc2ccccc2)CC1)c1cc2ccccc2cc1O` gave CBFb-RUNX1 inh inconclusive, JMJD2E inh 28.2µM*, Tau ThT inhib 12.6µM*, Lamin A splicing inconclusive, Tau fluor cs inconclusive and Tau FP inhib 1.4%.
Screening CC1=CC(=C(C#N)c2nc3ccccc3s2)C=C(C)N1Cc1ccco1 returned CBFb-RUNX1 inh 4.5%, JMJD2E inh -2.9%, Tau ThT inhib -18.3%, Lamin A splicing 8.4%, Tau fluor cs 3.98µM*[quencher] and Tau FP inhib inconclusive.
Screening COc1ccc(NC(=O)c2c(NCc3ccc(C)o3)sc3c2CCCCC3)c(OC)c1 returned Tau ThT inhib 17.8µM*, Lamin A splicing -21.7%[46 µM], Tau fluor cs inconclusive and Tau FP inhib inconclusive.
Nc1c(C(=O)c2cccs2)oc2ccccc12 was read as CBFb-RUNX1 inh 11.9%, JMJD2E inh 1.1%, Tau ThT inhib inconclusive, Lamin A splicing -6.6%, Tau fluor cs -25.4% and Tau FP inhib 7.1%.
Screening CC(=O)Nc1ccc(S(=O)(=O)N2CCN(c3nc(NC4CCCC4)c4ccccc4n3)CC2)cc1 returned CBFb-RUNX1 inh -4.1%, JMJD2E inh inconclusive, Tau ThT inhib -16.6%, Lamin A splicing inconclusive, Tau fluor cs 14.1µM*[quencher] and Tau FP inhib 22.4µM*.
CCCOc1ccc(CNC(=O)CCCn2nc(C)c3sc4ccccc4c3c2=O)cc1 was read as Tau ThT inhib inconclusive, Tau fluor cs -28.2% and Tau FP inhib -5.1%.
CCOc1ccc(NC(=O)c2ccc(CNc3c(N4CCCC4)c(=O)c3=O)cc2)cc1 was read as CBFb-RUNX1 inh 5.4%, JMJD2E inh 8.4%, Tau fluor cs -4.7% and Tau FP inhib 3.1%.
For Cc1ccc(NC(=O)CSc2nnc(-c3ccco3)c(-c3ccco3)n2)cc1 the results were JMJD2E inh inconclusive, Tau ThT inhib 7.94µM*, Lamin A splicing inconclusive, Tau fluor cs inconclusive and Tau FP inhib inconclusive.
Cc1cccc(C2=NN(c3ccccc3)[C@H](CO)[C@H]2c2ccccc2)c1 was read as CBFb-RUNX1 inh inconclusive, Tau ThT inhib inconclusive, Tau fluor cs 17.8µM*[quencher] and Tau FP inhib inconclusive.
Screening Nc1ccc2nc(-c3ccc(O)cc3)sc2c1 returned Tau ThT inhib 7.94µM*, Tau fluor cs inconclusive and Tau FP inhib 3.4%.
`Cc1cccc(NC(=O)c2ccc(N3CCOCC3)c([N+](=O)[O-])c2)n1` gave CBFb-RUNX1 inh -5.0%, JMJD2E inh 4.2%, Tau ThT inhib inconclusive, Lamin A splicing inconclusive, Tau fluor cs -4.3% and Tau FP inhib -4.2%.
CC(=O)OCC(NC(=O)C(C)NC(=O)OC(C)(C)C)C1OC(n2cc(C)c(=O)[nH]c2=O)C(OC(C)=O)C1OC(C)=O (centres undefined) was read as CBFb-RUNX1 inh -5.9%.
O=C(NC1(O)C(=O)c2ccccc2C1=O)c1c(Cl)cccc1Cl was read as CBFb-RUNX1 inh 1.2%, JMJD2E inh inconclusive, Tau fluor cs -6.2% and Tau FP inhib inconclusive.
`COc1cccc(NC(=O)Cn2c(=O)n(Cc3ccccc3)c(=O)c3c4c(sc32)CN(C(C)=O)CC4)c1` gave Tau ThT inhib 7.0%, Tau fluor cs inconclusive and Tau FP inhib inconclusive.
Screening C=CCSc1nnc(-c2ccccc2N=Cc2c(C)[nH]n(-c3ccccc3)c2=O)c(=O)[nH]1 returned CBFb-RUNX1 inh -22.3%, JMJD2E inh 7.9%, Tau ThT inhib inconclusive, Lamin A splicing 5.4%, Tau fluor cs -17.7% and Tau FP inhib -8.6%.
For NN1C(=O)/C(=C\c2ccco2)SC1=S the results were JMJD2E inh inconclusive, Tau ThT inhib 31.6µM*, Tau fluor cs inconclusive and Tau FP inhib inconclusive.
`COC(=O)c1ccc(=O)n(Cc2ccco2)c1` gave CBFb-RUNX1 inh 21.5%, JMJD2E inh 31.6µM*, Tau ThT inhib -14.5%, Lamin A splicing -8.8%, Tau fluor cs -10.6% and Tau FP inhib 10.1%.
CC(=O)C(C(C)=O)C1(O)C(=O)c2ccccc2C1=O was read as CBFb-RUNX1 inh 26.1%, JMJD2E inh -27.6%, Tau ThT inhib 2.82µM*, Lamin A splicing 3.0%, Tau fluor cs -10.1% and Tau FP inhib inconclusive.
For c1ccc(-c2csc(NNC3=NCCCCC3)n2)cc1 the results were CBFb-RUNX1 inh -6.6%, JMJD2E inh -11.4%, Tau ThT inhib 25.1µM*, Lamin A splicing -1.3%, Tau fluor cs inconclusive and Tau FP inhib 25.1µM*.
